Measurements: PubChem BioAssay AID1159580 (chemical genetic matrix, 2015)
Values joined by “and” are separate entries in the source; they are usually repeats but may differ in a detail not shown here. Equal values may be shown once. Hit rate of the full screen: of about 5,500 compounds, about 2,000 (36%) were called active. Not shown: some 18% with an inconclusive outcome. Cut-off read from the data, not from the text of the source: active = normalized growth mostly below about 0.91 (no sharp cut-off); inconclusive = no clear call, values can overlap the other calls; inactive = mostly above about 0.92. This is one part of the list.

Experiment: chemical genetic growth profiling, strain panel (AID 1159580);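 note: tested at 20 µM; growth read once vehicle control cultures reached saturation at 30 °C; 1 = growth at the plate median or of vehicle wells; lower values mean less growth of the strain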
Settings: S. cerevisiae deletion strains, growth OD

Measured: normalized growth

Cc1c(NC(=O)c2cccnc2)c(=O)n(-c2ccccc2)n1C
inactive: locus YAL013W, strain DEP1, hits give low values 0.996 | locus YAL021C, strain ccr4, hits give low values 1.02 | locus YAL026C, strain drs2, hits give low values 0.999 | locus YAL030W, strain snc1, hits give low values 1 | locus YBL061C, strain skt5, hits give low values 1 | locus YBR009C, strain hhf1, hits give low values 0.966 | locus YBR021W, strain FUR4, hits give low values 1.03 | locus YBR023C, strain chs3, hits give low values 1.01 | locus YBR171W, strain sec66, hits give low values 1 | locus YBR229C, strain ROT2, hits give low values 0.964 | locus YBR231C, strain swc5, hits give low values 1.01 | locus YBR279W, strain paf1, hits give low values 0.999 | locus YCL011C, strain gbp2, hits give low values 1 | locus YCL016C, strain dcc1, hits give low values 0.999 | locus YCL029C, strain bik1, hits give low values 0.997 | locus YCL061C, strain MRC1, hits give low values 1 | locus YCL069W, strain vba3, hits give low values 0.989 | locus YCR088W, strain abp1, hits give low values 0.997 | locus YDL005C, strain med2, hits give low values 1 | locus YDL035C, strain GPR1, hits give low values 0.992 | locus YDL040C, strain nat1, hits give low values 0.988 | locus YDL074C, strain BRE1, hits give low values 0.949 | locus YDL101C, strain DUN1, hits give low values 0.981 | locus YDL134C, strain PPH21, hits give low values 1.01 | locus YDL185W, strain tfp1, hits give low values 0.983 | locus YDL192W, strain arf1, hits give low values 0.994 | locus YDR001C, strain nth1, hits give low values 0.992 | locus YDR069C, strain doa4, hits give low values 1.01 | locus YDR101C, strain arx1, hits give low values 0.988 | locus YDR137W, strain rgp1, hits give low values 0.992 | locus YDR159W, strain sac3, hits give low values 1 | locus YDR162C, strain NBP2, hits give low values 1 | locus YDR195W, strain ref2 0.998 | locus YDR297W, strain sur2, hits give low values 0.999 | locus YDR318W, strain mcm21, hits give low values 1 | locus YDR334W, strain swr1, hits give low values 0.999 | locus YDR335W, strain msn5, hits give low values 0.997 | locus YDR388W, hits give low values 1 | locus YDR392W, strain spt3, hits give low values 0.934 | locus YDR502C, strain sam2, hits give low values 0.994 | locus YEL003W, strain gim4, hits give low values 1 | locus YEL037C, strain rad23, hits give low values 0.994 | locus YEL061C, strain CIN8 (second series), hits give low values 1 | locus YEL061C, strain CIN8, hits give low values 0.98 | locus YER015W, strain faa2, hits give low values 1 | locus YER016W, strain bim1, hits give low values 1 | locus YER110C, hits give low values 0.997 | locus YER111C, strain swi4, hits give low values 0.997 | locus YER155C, strain BEM2 (second series), hits give low values 1.02 | locus YER155C, strain BEM2, hits give low values 1 | locus YER167W, strain BCK2, hits give low values 1 | locus YFR010W, strain ubp6, hits give low values 0.997 | locus YGL078C, strain dbp3, hits give low values 0.988 | locus YGL086W, strain mad1, hits give low values 0.985 | locus YGL167C, strain pmr1, hits give low values 1 | locus YGL173C, strain kem1, hits give low values 1.01 | locus YGL227W, strain vid30, hits give low values 0.998 | locus YGL240W, strain doc1, hits give low values 1.01 | locus YGL248W, strain PDE1, hits give low values 0.974 | locus YGL253W, strain hxk2, hits give low values 1 | locus YGR078C, strain PAC10, hits give low values 0.97 | locus YGR135W, strain pre9, hits give low values 1.07 | locus YGR252W, strain gcn5, hits give low values 1.02 | locus YHR013C, strain ard1, hits give low values 0.96 | locus YHR027C, strain rpn1, hits give low values 1.01 | locus YHR030C, strain SLT2, hits give low values 1 and 1.04 | locus YHR079C, strain IRE1 (second series), hits give low values 0.992 | locus YHR079C, strain IRE1, hits give low values 1.02 | locus YHR094C, strain hxt1, hits give low values 0.998 | locus YHR129C, strain ARP1, hits give low values 1 | locus YHR142W, strain chs7, hits give low values 1 | locus YHR200W, strain rpn10, hits give low values 0.992 | locus YIL066C, strain RNR3, hits give low values 0.974 | locus YIL073C, strain SPO22, hits give low values 1.04 | locus YIL125W, strain kgd1, hits give low values 0.987 | locus YIR030C, strain dcg1, hits give low values 0.999 | locus YJL092W, strain hpr5, hits give low values 1 | locus YJL095W, strain BCK1 (second series), hits give low values 1 | locus YJL095W, strain BCK1, hits give low values 0.964 and 1.04 | locus YJL115W, strain asf1, hits give low values 1 | locus YJL129C, strain trk1, hits give low values 1.01 | locus YJL134W, strain LCB3, hits give low values 0.995 | locus YJL154C, strain vps35, hits give low values 0.989 | locus YJL164C, strain tpk1, hits give low values 1.01 | locus YJL166W, strain qcr8, hits give low values 1.01 | locus YJL168C, strain set2, hits give low values 0.987 | locus YJL187C, strain SWE1 (second series), hits give low values 0.95 | locus YJL187C, strain SWE1, hits give low values 0.999 | locus YJR043C, strain POL32, hits give low values 0.924
